From PubChem BioAssay (NCATS) come the findings set out here.

Results filed as inconclusive are left out. Calls of active or inactive are those of the source. Unless noted, no rule for the calls is given here.

Assay [1] in a line: qHTS profiling of the MIPE4 collection as inhibitors of Plasmodium falciparum (3D7) proliferation (AID 743344).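 Also: scaled between DMSO vehicle wells and 0.29 µM artemisinin as full inhibition.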 The conditions noted are these: P. falciparum 3D7 in erythrocytes, SYBR Green DNA fluorescence, 72 h; at 28.5 µM unless noted. In outline:
(§1)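 Erythrocytes infected with P. falciparum (0.3% parasitemia, 2.5% hematocrit) incubated with compounds 72 h at 37 C, 5% CO2. Lysis with saponin/Triton buffer containing SYBR Green I, overnight at room temperature in the dark; DNA fluorescence (485/535 nm) normalised to 0.29 uM artemisinin and DMSO.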
In general terms: qHTS replaces the single test concentration by a dilution series.

Assay [2] in a line: qHTS profiling of the MIPE4 collection as inhibitors of Plasmodium falciparum (DD2) proliferation (AID 743345). The conditions noted are these: P. falciparum Dd2 in erythrocytes, SYBR Green DNA, 72 h; at 28.5 µM unless noted. Put shortly: as §1
Assay [3] can be described thus: High-throughput drug toxicity screening in the BPDCN cell line Cal-1 (AID 1224825). The conditions noted are these: Cal-1 BPDCN cell viability, qHTS; at 45.8 µM (top of the series) unless noted. In outline:
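Cal-1 cells, 500 per well in phenol-red-free RPMI with 10% FBS, exposed to compounds for 48 hours at 37C, 5% CO2. Viability read by CellTiter-Glo luminescence; percent activity normalized to DMSO (100%) and 9.2 uM bortezomib final (0%).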

Assay [4] is described as follows: qHTS assay for measurement of the activity of small molecule inhibitors on Zika virus induced Caspase-3 activity in human iPSC derived neural progenitor cells (hNPCs) (AID 1224857; active = well fitted curve in the direction sought with a large enough effect; an effect the other way counts as inactive or inconclusive; also: % of control where 0% means no effect; nearly all actives have a fitted effect of over 65% in size). In outline:
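Cells were plated at 350 per well and grown 16 to 20 hours. Compound pretreatment lasted one hour, after which ZIKV (2 FFU/cell) was added for 6 hours. Percent inhibition was normalized between uninfected and infected controls.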

Assay [5] can be described thus: qHTS Screen of the MIPE 4.0 Collection Against Ewings Sarcoma (TC71) (AID 1259253; active = well fitted curve in the direction sought with a large enough effect; an effect the other way counts as inactive or inconclusive; also: nearly all actives have a fitted effect of over 40% in size; also: potency is read from the fitted curve at half-maximal effect). Put shortly: (§2)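 Viability screen: 48 h incubation at 37C, 95% humidity, 5% CO2 with serially titrated compound, followed by CellTiter-Glo readout.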
Assay [6] in a line: qHTS profiling of the MIPE4 collection as inhibitors of Plasmodium falciparum (DD2) proliferation (Rep 2) (AID 743346). The conditions noted are these: P. falciparum Dd2 in erythrocytes, SYBR Green DNA, 72 h; at 28.5 µM unless noted. Put shortly:
as §1

Assay [7] is described as follows: qHTS profiling of the MIPE4 collection as inhibitors of Plasmodium falciparum (HB3) proliferation (AID 743347).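 Also: plate controls were DMSO vehicle wells for no effect and artemisinin wells for full effect.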 The conditions noted are these: P. falciparum HB3 in erythrocytes, SYBR Green DNA, 72 h; at 28.5 µM unless noted. Put shortly: as §1
The nature of assay [8]: qHTS assay for measurement of the activity of small molecule inhibitors on Zika virus induced Caspase-3 activity in human astrocytoma cells (AID 1224859; active = well fitted curve in the direction sought with a large enough effect; an effect the other way counts as inactive or inconclusive;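 also: plate controls were ZIKV-infected untreated cells for no effect and uninfected cells for full effect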). Put shortly:
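Percent inhibition of virus-induced caspase-3/7 signal is calculated against uninfected and ZIKV-infected control cells. Cells are SNB-19, infected at 2 FFU/cell for 6 h after 1 h compound exposure.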

Assay [9] in a line: qHTS Screen of the MIPE 4.0 Collection Against Ewings Sarcoma (RDES) (AID 1259252; active = well fitted curve in the direction sought with a large enough effect; an effect the other way counts as inactive or inconclusive; also: nearly all actives have a fitted effect of over 35% in size; also: potency is read from the fitted curve at half-maximal effect). In outline: as §2
Assay [10] can be described thus: qHTS Screen of the MIPE 4.0 Collection Against Ewings Sarcoma (EW8) (AID 1259255; active = well fitted curve in the direction sought with a large enough effect; an effect the other way counts as inactive or inconclusive; also: nearly all actives have a fitted effect of over 35% in size; also: potency is read from the fitted curve at half-maximal effect;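 as to viability: 100% = DMSO-treated cells and 0% = medium-only wells without cells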). Put shortly:
as §2

The nature of assay [11]: High-throughput drug toxicity screening in the BPDCN cell line Gen2.2 (AID 1224824).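 Also: cells exposed to compounds for 48 h before reading.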 The conditions noted are these: Gen2.2 BPDCN cells; at 45.8 µM (top of the series) unless noted. In outline: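 CellTiter-Glo luminescence after 48 h compound exposure of Gen2.2 cells; percent activity set with DMSO as 100% and bortezomib (9.2 uM final) as 0%. Cells seeded at 500 per well, RPMI + 10% FBS, 37 °C.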

A short description of assay [12]: qHTS Assay for Identifying Gametocytocidal Compounds (AID 743244; active = well fitted curve in the direction sought with a large enough effect; an effect the other way counts as inactive or inconclusive; also: potency is read from the fitted curve at half-maximal effect). The conditions noted are these: P. falciparum 3D7 stage III-V gametocytes, alamarBlue, 72 h; max response: stronger effect = lower value. Put shortly: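 3D7 gametocytes, stages III–V, 20,000/well; cpd 72 h, 37 °C/5% CO2; + alamarBlue 24 h; fluor. Ex 525/Em 598.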
A short description of assay [13]: qHTS profiling for inhibitors of Plasmodium falciparum (3D7) proliferation (AID 743322).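 Also: infected erythrocytes exposed to compound for 72 h before lysis; 100% = DMSO vehicle wells and 0% = 0.29 µM artemisinin.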 The conditions noted are these: P. falciparum 3D7 proliferation; at 28.7 µM (top of the series). Put shortly: as §1
Assay [14] can be described thus: qHTS profiling for inhibitors of Plasmodium falciparum (DD2) proliferation (AID 743323). The conditions noted are these: lower = more inhibition; at 28.7 µM (top of the series). Put shortly: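 Parasite DNA quantified by SYBR Green fluorescence (ex 485, em 535 nm) after saponin/Triton lysis and overnight dark incubation. Cultures: 0.3% parasitemia, 2.5% hematocrit, 72 h, 37 C; data scaled between DMSO and 0.29 uM artemisinin.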

The nature of assay [15]: qHTS profiling for inhibitors of Plasmodium falciparum (HB3) proliferation (AID 743324; active = well fitted curve in the direction sought with a large enough effect; an effect the other way counts as inactive or inconclusive;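 also: 100% = DMSO vehicle wells and 0% = artemisinin-treated control wells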). The conditions noted are these: Plasmodium falciparum HB3 blood-stage proliferation; at 28.7 µM (top of the series). Put shortly:
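P. falciparum HB3 grown in erythrocytes (0.3% parasitemia, 2.5% hematocrit final) with compound for 72 h at 37 C, 5% CO2. Parasite DNA detected by SYBR Green after saponin/triton lysis overnight; normalized to 0.29 uM artemisinin and DMSO.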

For the molecule `Cc1cc(OCCCc2c(C(=O)O)n(Cc3cccnc3)c3c(-c4c(COc5ccc(N6CCN([S+](C)(=O)[O-])CC6)cc5)nn(C)c4C)cccc23)cc(C)c1Cl`, in [1], the parasite growth, % of DMSO control was 6.87%. In addition, in assay [2], the parasite growth remaining, % of DMSO control (lower = more inhibition) was found to be 8.65%. In assay [3], the viability (% of control) was 96.7%. In addition, the Potency entry in assay [4] was “inactive”. Also, in assay [5], the Potency is 20.9 µM (active).

`COc1ccc2c(Oc3ccc(NC(=O)c4c(C)n(CC(C)(C)O)n(-c5ccccc5)c4=O)nc3)ccnc2c1` displayed a parasite growth remaining, % of DMSO control (lower = more inhibition) in assay [2] of 18.1%. In addition, the parasite growth, % of control (lower = inhibition) in assay [6] is 37%. Moreover, the growth, % of control in assay [7] is 8.88%. Further, the viability (% of control) in assay [3] is 17.2%. Moreover, the Potency result in assay [4] and in [8] was “inactive” throughout.

The molecule `CCCCCNC(=O)N1CCC(CN(Cc2ccc(Cl)cc2)Cc2ccc([N+](=O)[O-])s2)C1` (stereo not drawn) gave a parasite growth, % of DMSO control in assay [1] of 60.8%. This molecule returned a parasite growth, % of control (lower = inhibition) in assay [6] of 30.3%. Moreover, in assay [7], the growth, % of control is 55.8%. Besides, the viability (% of control) in assay [3] was 44.4%. Moreover, in assay [8], the Potency result is “inactive”. The Potency in assay [9] is 20.9 µM (active).

In the case of `CCOC1OC(=O)C[C@H]1NC(=O)[C@@H]1CCCN1C(=O)[C@@H](NC(=O)c1ccc(N)c(Cl)c1)C(C)(C)C` (stereo partly drawn), the viability (% of control) in assay [3] was 16.7%. For the same molecule, the Potency entry in assay [8], in assay [9], in assay [5] and in assay [10] was “inactive” in each case.

As to `C[N+]1(C)[C@@H]2CC(OC(=O)[C@H](CO)c3ccccc3)C[C@H]1[C@H]1O[C@@H]12` (stereo partly drawn), the parasite growth, % of DMSO control in [1] was found to be 93.9%. For the same molecule, the parasite growth, % of control (lower = inhibition) in assay [6] was 84.8%. Besides, the viability (% of control) in assay [3] was 130%. Besides, the Potency entry in [8], in assay [9], in assay [5] and in assay [10] was “inactive” in each case.

Molecule `CC=CCC(C)C(O)C1C(=O)NC(CC)C(=O)N(C)CC(=O)N(C)C(CC(C)C)C(=O)NC(C(C)C)C(=O)N(C)C(CC(C)C)C(=O)NC(C)C(=O)NC(C)C(=O)N(C)C(CC(C)C)C(=O)N(C)C(CC(C)C)C(=O)N(C)C(C(C)C)C(=O)N1C` (stereo not drawn) returned a parasite growth, % of DMSO control in assay [1] of 5.34%. Further, the parasite growth remaining, % of DMSO control (lower = more inhibition) in assay [2] was 6.98%. Moreover, in [11], the cell viability, % of control (lower = more cytotoxic) stood at 8.39%.

In the case of `Cc1ccc(C(=O)Nc2cccc(C(F)(F)F)c2)cc1Nc1nc(-c2cccnc2)nc2c1cnn2C`, the parasite growth, % of DMSO control in assay [1] is 7.71%. Also, the parasite growth remaining, % of DMSO control (lower = more inhibition) in assay [2] was 12%. The molecule further came in with a parasite growth, % of control (lower = inhibition) in assay [6] of 27.1%. In assay [7], this molecule yielded a growth, % of control of 10.4%. Also, the viability (% of control) in assay [3] came out at 3.12%. For the same molecule, in assay [8], the Potency entry was “inactive”. For the same molecule, the Potency is 14.8 µM (active) in [9], 18.7 µM (active) in assay [5] and 13.2 µM (active) in assay [10].

In the case of `Cc1c[nH]c(C=C2C(=O)Nc3ccccc32)c1CCC(=O)O`, in assay [1], the parasite growth, % of DMSO control was 24.1%. The molecule also yielded a parasite growth remaining, % of DMSO control (lower = more inhibition) in assay [2] of 38.5%. In assay [6], this molecule yielded a parasite growth, % of control (lower = inhibition) of 29.1%. This molecule also registered a growth, % of control in assay [7] of 37.7%. The molecule also displayed a cell viability, % of control (lower = more cytotoxic) in assay [11] of 45%. Moreover, the viability (% of control) in assay [3] stood at 55.9%.

With `O=C1Nc2ccc(Cl)cc2C(C#CC2CC2)(C(F)(F)F)O1` (stereo not drawn), the parasite growth, % of DMSO control in assay [1] came out at 40.8%. In assay [2], the parasite growth remaining, % of DMSO control (lower = more inhibition) was 76%. This molecule also returned a parasite growth, % of control (lower = inhibition) in [6] of 57.2%. Besides, in assay [7], the growth, % of control stood at 63%. Moreover, in [3], the viability (% of control) stood at 56.5%. Besides, the Potency entry in [4] is “inactive”. Moreover, in assay [10], the Potency was 26.4 µM (active).

As to `COc1ncc(-c2ccc3nccc(-c4ccnnc4)c3c2)cc1NS(=O)(=O)c1ccc(F)cc1F`, in [12], the Potency was 0.935 µM (active). Further, the remaining parasite growth % (stronger effect = lower value) in [13] is -1.12%. The activity, percent of control in assay [14] was -0.177%. In addition, the remaining proliferation (% of control), lower = more inhibition in assay [15] is -1.02%. The parasite growth, % of DMSO control in [1] is 4.65%. In assay [6], this molecule displayed a parasite growth, % of control (lower = inhibition) of 6.02%. The same molecule yielded a growth, % of control in assay [7] of 4.97%. Further, the viability (% of control) in assay [3] was 3.33%. Moreover, the Potency result in assay [8] was “inactive”.
